Assays:
Test in all cases: DAPPL (digital affinity profiling via proximity ligation, sequencing); 10 mM Tris-HCl pH 7.5, 50 mM NaCl, 1 mM DTT, 4% glycerol, room temperature, 30 min; GST-TFs on glutathione beads, 16-mer random dsDNA library, 0.1% formaldehyde crosslink after washing; high values mean tight binding
Conditions in all cases: protein: recombinant; tags: N-terminal GST; dsDNA, one strand shown
FLI1 = biological target: T1, FLI1 (Homo sapiens, UniProt Q01543 1-452)
T1 sequence: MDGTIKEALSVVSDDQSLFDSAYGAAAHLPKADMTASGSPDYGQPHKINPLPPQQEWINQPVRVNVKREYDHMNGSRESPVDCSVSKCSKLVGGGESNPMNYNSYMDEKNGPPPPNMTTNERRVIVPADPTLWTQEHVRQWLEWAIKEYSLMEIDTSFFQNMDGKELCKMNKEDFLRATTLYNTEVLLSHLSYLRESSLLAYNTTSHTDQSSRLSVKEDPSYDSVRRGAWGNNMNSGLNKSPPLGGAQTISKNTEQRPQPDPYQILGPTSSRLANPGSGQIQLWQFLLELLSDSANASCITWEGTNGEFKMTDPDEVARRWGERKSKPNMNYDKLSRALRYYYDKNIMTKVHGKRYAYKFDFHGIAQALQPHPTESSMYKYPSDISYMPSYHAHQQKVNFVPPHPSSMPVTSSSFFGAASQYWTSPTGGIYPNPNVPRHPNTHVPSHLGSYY
Summary of the method: (§1)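 Human transcription factors carrying a GST fusion were produced in yeast, bound to glutathione beads, tagged with DNA barcodes and pooled together with a tag-only sample. Each pool was held with 200 nmole of a random double-stranded 16-mer DNA library in Tris/NaCl/DTT/glycerol buffer for 30 min at room temperature, then washed, crosslinked in 0.1% formaldehyde, proximity-ligated with BsaI/T4 ligase (1 h, 37 °C), PCR-amplified and sequenced on an Illumina NextSeq500. Binding signal is the read frequency of each hexamer for a given factor divided by its frequency in the tag-only sample.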

ELK1 = biological target: T2, ELK1 (Homo sapiens, UniProt P19419 1-428)
T2 sequence: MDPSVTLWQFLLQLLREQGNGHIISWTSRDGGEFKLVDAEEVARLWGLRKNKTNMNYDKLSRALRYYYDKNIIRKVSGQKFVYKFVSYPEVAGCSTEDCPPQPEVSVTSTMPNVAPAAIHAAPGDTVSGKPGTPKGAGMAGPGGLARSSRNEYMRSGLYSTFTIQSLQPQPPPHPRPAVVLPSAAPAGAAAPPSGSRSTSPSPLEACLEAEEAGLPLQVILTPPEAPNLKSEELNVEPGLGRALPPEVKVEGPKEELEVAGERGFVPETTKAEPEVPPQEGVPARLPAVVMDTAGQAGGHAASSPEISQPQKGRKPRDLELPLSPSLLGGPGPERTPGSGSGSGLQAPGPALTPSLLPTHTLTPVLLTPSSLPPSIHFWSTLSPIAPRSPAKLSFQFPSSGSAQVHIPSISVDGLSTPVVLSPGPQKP
Summary of the method: as §1

GABPA = biological target: T3, GABPA (Homo sapiens, UniProt Q06546 1-454)
T3 sequence: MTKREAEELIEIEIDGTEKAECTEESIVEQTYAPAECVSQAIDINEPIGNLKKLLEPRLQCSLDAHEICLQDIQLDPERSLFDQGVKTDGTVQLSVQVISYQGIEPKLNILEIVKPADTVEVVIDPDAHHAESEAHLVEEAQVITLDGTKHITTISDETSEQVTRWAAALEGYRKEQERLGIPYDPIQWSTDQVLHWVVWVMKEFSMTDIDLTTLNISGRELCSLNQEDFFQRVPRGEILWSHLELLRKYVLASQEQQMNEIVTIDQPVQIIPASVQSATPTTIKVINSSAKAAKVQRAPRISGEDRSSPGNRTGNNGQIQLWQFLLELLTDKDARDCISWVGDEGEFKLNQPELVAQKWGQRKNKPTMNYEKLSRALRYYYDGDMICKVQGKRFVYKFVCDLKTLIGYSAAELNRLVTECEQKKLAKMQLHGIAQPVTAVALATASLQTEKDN
Summary of the method: as §1

ERG = biological target: T4, ERG (Homo sapiens, UniProt P11308 1-479)
T4 sequence: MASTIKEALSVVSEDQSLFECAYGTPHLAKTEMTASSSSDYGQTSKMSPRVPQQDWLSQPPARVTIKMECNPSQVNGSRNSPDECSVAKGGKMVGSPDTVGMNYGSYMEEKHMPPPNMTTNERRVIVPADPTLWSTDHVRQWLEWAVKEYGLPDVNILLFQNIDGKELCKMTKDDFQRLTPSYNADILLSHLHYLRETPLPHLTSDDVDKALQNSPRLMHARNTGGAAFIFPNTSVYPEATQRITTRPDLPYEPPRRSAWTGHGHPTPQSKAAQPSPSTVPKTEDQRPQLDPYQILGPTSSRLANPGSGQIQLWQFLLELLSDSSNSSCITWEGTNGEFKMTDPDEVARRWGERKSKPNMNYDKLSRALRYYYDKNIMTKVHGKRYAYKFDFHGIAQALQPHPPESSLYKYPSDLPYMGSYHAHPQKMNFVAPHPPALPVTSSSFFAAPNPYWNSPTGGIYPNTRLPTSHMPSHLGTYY
Summary of the method: as §1

ELF1 = ELF1 (Homo sapiens, UniProt P32519 1-619)
Chain of ELF1 (P32519 whole entry): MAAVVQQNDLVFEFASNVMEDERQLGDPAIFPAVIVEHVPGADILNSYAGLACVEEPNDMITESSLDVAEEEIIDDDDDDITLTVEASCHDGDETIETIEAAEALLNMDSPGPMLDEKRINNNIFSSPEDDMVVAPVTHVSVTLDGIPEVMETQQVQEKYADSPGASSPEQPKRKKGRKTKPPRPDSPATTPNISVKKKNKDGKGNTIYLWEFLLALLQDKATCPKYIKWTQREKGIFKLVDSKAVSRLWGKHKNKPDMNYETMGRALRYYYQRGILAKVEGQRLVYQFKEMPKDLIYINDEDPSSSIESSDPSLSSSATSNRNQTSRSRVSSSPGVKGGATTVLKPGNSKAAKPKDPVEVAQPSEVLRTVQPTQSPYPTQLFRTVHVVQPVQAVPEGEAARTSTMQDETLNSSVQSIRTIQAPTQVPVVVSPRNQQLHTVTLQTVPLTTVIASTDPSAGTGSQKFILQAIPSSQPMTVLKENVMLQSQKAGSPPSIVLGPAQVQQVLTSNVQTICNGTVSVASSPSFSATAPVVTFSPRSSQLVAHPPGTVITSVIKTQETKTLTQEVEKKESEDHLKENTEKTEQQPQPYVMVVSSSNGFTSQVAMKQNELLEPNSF
Summary of the method: as §1

EHF = biological target: T5, EHF (Homo sapiens, UniProt Q9NZC4 1-300)
T5 sequence: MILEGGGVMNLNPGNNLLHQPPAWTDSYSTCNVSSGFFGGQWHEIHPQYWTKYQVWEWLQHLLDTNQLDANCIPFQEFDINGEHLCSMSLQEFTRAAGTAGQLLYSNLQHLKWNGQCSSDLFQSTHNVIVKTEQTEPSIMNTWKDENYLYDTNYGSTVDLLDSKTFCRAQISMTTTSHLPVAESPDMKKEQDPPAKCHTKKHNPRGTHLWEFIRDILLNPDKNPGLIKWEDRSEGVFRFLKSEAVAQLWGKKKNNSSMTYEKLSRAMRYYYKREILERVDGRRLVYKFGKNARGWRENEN
Summary of the method: as §1

SPI1 = SPI1 (Homo sapiens, UniProt P17947 1-270)
Summary of the method: as §1

SPIB = SPIB (Homo sapiens, UniProt Q01892 1-262)
Chain of SPIB (Q01892 whole entry): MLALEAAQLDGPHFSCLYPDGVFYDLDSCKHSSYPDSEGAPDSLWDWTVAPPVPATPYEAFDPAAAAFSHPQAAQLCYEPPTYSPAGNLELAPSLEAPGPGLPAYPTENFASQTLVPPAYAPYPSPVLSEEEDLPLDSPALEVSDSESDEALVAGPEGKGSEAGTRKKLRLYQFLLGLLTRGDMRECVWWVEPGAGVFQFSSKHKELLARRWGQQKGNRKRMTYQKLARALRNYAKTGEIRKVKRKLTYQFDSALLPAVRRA
Summary of the method: as §1

ELK3 = biological target: T6, ELK3 (Homo sapiens, UniProt P41970 1-407)
T6 sequence: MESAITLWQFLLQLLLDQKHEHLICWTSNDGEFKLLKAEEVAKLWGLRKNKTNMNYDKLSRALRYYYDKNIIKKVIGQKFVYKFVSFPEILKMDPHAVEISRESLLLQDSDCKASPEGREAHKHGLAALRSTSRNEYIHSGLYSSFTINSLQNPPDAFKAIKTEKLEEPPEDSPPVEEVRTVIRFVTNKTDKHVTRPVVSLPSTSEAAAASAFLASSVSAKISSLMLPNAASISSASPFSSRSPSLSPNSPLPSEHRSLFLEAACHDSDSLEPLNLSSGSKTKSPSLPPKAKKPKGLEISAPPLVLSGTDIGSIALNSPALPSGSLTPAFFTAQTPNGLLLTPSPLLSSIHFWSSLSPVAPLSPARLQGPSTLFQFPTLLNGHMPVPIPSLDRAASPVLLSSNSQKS
Summary of the method: as §1

| Sequence | binding signal (FLI1) | binding signal (ELK1) | binding signal (GABPA) | binding signal (ERG) | binding signal (ELF1) | binding signal (EHF) | binding signal (SPI1) | binding signal (SPIB) | binding signal (ELK3) |
| --- | --- | --- | --- | --- | --- | --- | --- | --- | --- |
| CTTTGC | 1.4 fold enrichment (6-mer frequency, TF over GST control) | 1.29 fold enrichment (6-mer frequency, TF over GST control) | 1.39 fold enrichment (6-mer frequency, TF over GST control) | 1.46 fold enrichment (6-mer frequency, TF over GST control) | 1.32 fold enrichment (6-mer frequency, TF over GST control) | 1.32 fold enrichment (6-mer frequency, TF over GST control) | 1.21 fold enrichment (6-mer frequency, TF over GST control) | 1.32 fold enrichment (6-mer frequency, TF over GST control) | 1.33 fold enrichment (6-mer frequency, TF over GST control) |
| TTCAAT | 1.33 fold enrichment (6-mer frequency, TF over GST control) | 1.42 fold enrichment (6-mer frequency, TF over GST control) | 1.42 fold enrichment (6-mer frequency, TF over GST control) | 1.41 fold enrichment (6-mer frequency, TF over GST control) | 1.37 fold enrichment (6-mer frequency, TF over GST control) | 1.34 fold enrichment (6-mer frequency, TF over GST control) | 1.38 fold enrichment (6-mer frequency, TF over GST control) | 1.36 fold enrichment (6-mer frequency, TF over GST control) | 1.26 fold enrichment (6-mer frequency, TF over GST control) |
| GCTTCG | 1.3 fold enrichment (6-mer frequency, TF over GST control) | 1.46 fold enrichment (6-mer frequency, TF over GST control) | 1.35 fold enrichment (6-mer frequency, TF over GST control) | 1.36 fold enrichment (6-mer frequency, TF over GST control) | 1.32 fold enrichment (6-mer frequency, TF over GST control) | 1.26 fold enrichment (6-mer frequency, TF over GST control) | 1.26 fold enrichment (6-mer frequency, TF over GST control) | 1.3 fold enrichment (6-mer frequency, TF over GST control) | 1.4 fold enrichment (6-mer frequency, TF over GST control) |
| GTTTCT | 1.36 fold enrichment (6-mer frequency, TF over GST control) | 1.17 fold enrichment (6-mer frequency, TF over GST control) | 1.26 fold enrichment (6-mer frequency, TF over GST control) | 1.22 fold enrichment (6-mer frequency, TF over GST control) | 1.29 fold enrichment (6-mer frequency, TF over GST control) | 1.28 fold enrichment (6-mer frequency, TF over GST control) | 1.31 fold enrichment (6-mer frequency, TF over GST control) | 1.25 fold enrichment (6-mer frequency, TF over GST control) | 1.14 fold enrichment (6-mer frequency, TF over GST control) |
| ATATAA | 1.15 fold enrichment (6-mer frequency, TF over GST control) | 1.22 fold enrichment (6-mer frequency, TF over GST control) | 1.2 fold enrichment (6-mer frequency, TF over GST control) | 1.15 fold enrichment (6-mer frequency, TF over GST control) | 1.24 fold enrichment (6-mer frequency, TF over GST control) | 1.21 fold enrichment (6-mer frequency, TF over GST control) | 1.1 fold enrichment (6-mer frequency, TF over GST control) | 1.22 fold enrichment (6-mer frequency, TF over GST control) | 1.25 fold enrichment (6-mer frequency, TF over GST control) |
| TTGTAA | 1.32 fold enrichment (6-mer frequency, TF over GST control) | 1.3 fold enrichment (6-mer frequency, TF over GST control) | 1.24 fold enrichment (6-mer frequency, TF over GST control) | 1.27 fold enrichment (6-mer frequency, TF over GST control) | 1.34 fold enrichment (6-mer frequency, TF over GST control) | 1.34 fold enrichment (6-mer frequency, TF over GST control) | 1.3 fold enrichment (6-mer frequency, TF over GST control) | 1.22 fold enrichment (6-mer frequency, TF over GST control) | 1.08 fold enrichment (6-mer frequency, TF over GST control) |
| CTGCGA | 1.25 fold enrichment (6-mer frequency, TF over GST control) | 1.31 fold enrichment (6-mer frequency, TF over GST control) | 1.34 fold enrichment (6-mer frequency, TF over GST control) | 1.29 fold enrichment (6-mer frequency, TF over GST control) | 1.32 fold enrichment (6-mer frequency, TF over GST control) | 1.26 fold enrichment (6-mer frequency, TF over GST control) | 1.33 fold enrichment (6-mer frequency, TF over GST control) | 1.45 fold enrichment (6-mer frequency, TF over GST control) | 1.19 fold enrichment (6-mer frequency, TF over GST control) |
